Screening data (PubChem)
KB-V1 cytotox – qHTS assay for MDR1-selective chemotherapeutics: Primary screen using the drug-selected MDR subline cells KB-V1; KB-V1 MDR cells viability, CellTiter-Glo, 72 h; Potency, µM (doses to about 46.1 µM), actives largely listed as cytotoxic; 3.4% of 400,000 active; AID 1347076, 2019; note: % is set by controls: 0 for no effect and ±100 for the full control effect; nearly all actives have a fitted effect of over 60% in size
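Potencies derive from concentration-effect curves fitted to normalized luminescence (CellTiter-Glo) of KB-V1 cells treated for 72 h at 37 degrees C in phenol-red-free DMEM containing 10% FBS.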
PINK1 expr mod – A Quantitative High throughput Screen to Identify Chemical Modulators of PINK1 Expression; PINK1 immunofluorescence, high-content cytometry, 24 h; Potency, µM (highest dose often 76.6 µM), without a hit: top-dose activation (PINK1 increase), usual class: activators; 0.2% of 410,000 active; AID 624263, 2012; active = well fitted activation curve with a large enough effect; inconclusive = small, poorly fitted or top-dose-only effect; cell line not stated here; note: % of control where 0% means no effect; nearly all actives have a fitted effect of over 65% in size
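Stable cell line treated 24 h with compounds at 5 concentrations (CCCP controls), then fixed and immunostained for PINK1 plus nuclear and cell stains; PINK1 immunofluorescence quantified by laser-scanning microplate cytometry.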
KB-3-1 tox – qHTS assay for MDR1-selective chemotherapeutics: Primary screen using the parental adenocarcinoma cell KB-3-1 | KB-3-1 viability, CellTiter-Glo ATP luminescence, 72 h | Potency, µM (top dose mostly 46.1 µM), most hits filed as cytotoxic | 1.4% of 400,000 active | AID 1347075, 2019; note: % is set by controls: 0 for no effect and ±100 for the full control effect; nearly all actives have a fitted effect of over 60% in size
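Cytotoxicity in the drug-sensitive parental line KB-3-1 was scored as loss of CellTiter-Glo luminescence following 72 h incubation with compound. Values come from curve fitting of normalized concentration-response data.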
MCF10A rerep – A quantitative high throughput screen for small molecules that induce DNA re-replication in MCF 10a normal breast cells | MCF 10A DNA re-replication, Hoechst nuclear intensity, 48 h | Potency, µM (highest dose often 46.1 µM), inactives show at the top dose activity, positive = re-replication, actives largely listed as activators | 2.9% of 350,000 active | AID 624296, 2012; note: % of control where 0% means no effect; nearly all actives have a fitted effect of over 50% in size
12-LOX inh – Primary qHTS assay for inhibitors of human arachidonate 12S-lipoxygenase (ALOX12): Round 2 | Polyunsaturated fatty acid lipoxygenase ALOX12 (Homo sapiens), P18054 | purified 12hLO, xylenol orange hydroperoxide absorbance | Potency, µM (titrated, usually from 108 µM), for the others: at the top dose activity change, negative = inhibition, hits mostly inhibitors | 1.1% of 580,000 active; note: % is set by controls: 0 for no effect and ±100 for the full control effect
Target sequence (P18054 whole entry, looked up): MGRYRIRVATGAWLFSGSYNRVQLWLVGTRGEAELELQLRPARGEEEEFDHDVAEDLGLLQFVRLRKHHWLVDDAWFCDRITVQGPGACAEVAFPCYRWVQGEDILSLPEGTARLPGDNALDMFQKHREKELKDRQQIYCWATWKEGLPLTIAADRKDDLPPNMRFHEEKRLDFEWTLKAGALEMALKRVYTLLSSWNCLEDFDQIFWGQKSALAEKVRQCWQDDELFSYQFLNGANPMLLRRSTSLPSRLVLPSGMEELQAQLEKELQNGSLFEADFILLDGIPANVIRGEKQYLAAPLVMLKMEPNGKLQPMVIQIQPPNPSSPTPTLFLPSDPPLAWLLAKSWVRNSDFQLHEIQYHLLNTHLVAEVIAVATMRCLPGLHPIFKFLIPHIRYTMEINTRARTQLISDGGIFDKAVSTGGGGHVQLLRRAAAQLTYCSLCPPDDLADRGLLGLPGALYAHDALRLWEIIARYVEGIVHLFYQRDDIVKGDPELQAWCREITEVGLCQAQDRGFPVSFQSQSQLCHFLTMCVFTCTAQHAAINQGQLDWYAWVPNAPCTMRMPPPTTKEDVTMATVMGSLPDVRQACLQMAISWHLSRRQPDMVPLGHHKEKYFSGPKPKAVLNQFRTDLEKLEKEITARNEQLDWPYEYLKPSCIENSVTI
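Purified human 12hLO (150 nM final) in 25 mM Hepes, 0.01% Triton X-100, pH 7.0 was preincubated 15 min at room temperature with compound. Then 40 uM arachidonic acid was added, 30 min. Hydroperoxide was read by Fe-XO absorbance ratio 573/405 nm.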
SW480 rerep – A quantitative high throughput screen for small molecules that induce DNA re-replication in SW480 colon adenocarcinoma cells | SW480 DNA re-replication, Hoechst DNA content imaging, 48 h | Potency, µM (highest dose often 46.1 µM), for inactives: at the top dose re-replication activation, hits mostly activators | 1.8% of 340,000 active; note: % of control where 0% means no effect; nearly all actives have a fitted effect of over 55% in size
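Image-based DNA-content assay: after two days of treatment, nuclei were labelled with the DNA dye Hoechst and imaged, and hits were compounds raising the count of nuclei showing high fluorescence intensity.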
Active calls of the source: *; i = inactive; ? = inconclusive; / = no result given; ! = not active in a repeat; [ ] = remark or other dose. Most compounds without a hit are left out; they make up all but 5.8% or so of the library. Unless noted, calls come from the whole dose curve; as a rule, active = well fitted curve in the direction sought with a large enough effect; inconclusive = small, poorly fitted or top-dose-only effect, or another doubt; inactive = no such curve, though single readings can be large; an effect the other way counts as inactive or inconclusive. Potency is the fitted concentration of half-maximal effect.

SMILES	KB-V1 cytotox	PINK1 expr mod	KB-3-1 tox	MCF10A rerep	12-LOX inh	SW480 rerep
CSc1ccc(/C=N/n2c(Cc3ccc(Br)cc3)n[nH]c2=S)cc1	i	10.2%	i	28.2%	?	?
FC(F)(F)c1cnc(Sc2nnc(-c3ccncc3)n2C2CC2)c(Cl)c1	/	/	/	/	17.0%	/
O=C(NCCCN1CCOCC1)c1ccc2c(c1)N(Cc1ccccc1)C(=O)c1ccccc1S2	i	-0.4%	i	?	?	10.3%
CCCNCc1ccc(-c2ccc(Br)cc2)o1	/	/	/	/	-29.2%	/
CCc1cccc(NC(=S)N(CCC(C)C)C(C)c2cccs2)c1 (centres undefined)	/	/	/	/	39.8µM*	/
CC1=Nc2cc(C(=O)O)ccc2Sc2ccc(C)cc21	i	0.8%	i	-1.7%	0.0%	1.9%
CC1=C/C(=C(\c2ccc(O)c(C)c2)c2ccccc2S(=O)(=O)O)C=CC1=O	?	0.2%	i	10.1%	6.31µM*	-0.5%
CCOc1ccccc1Nc1cc(C)nc2nc(C)nn12	i	1.0%	i	-6.5%	5.62µM*	-2.8%
O=c1[nH]c(CSc2nc3ccccc3o2)nc2cc(Cl)ccc12	/	/	/	/	8.91µM*	/
N#Cc1c(N)nc(SCc2ccccn2)c(C#N)c1-c1cccs1	2.91µM*	-2.6%[38.3 µM]	?	1.2%	?	-1.9%
Nc1c(-c2cccc(Cl)c2)cnn1-c1cccc(C(F)(F)F)c1	20.6µM*	?	?	10.8%	?	3.3%
Cc1sc2ncnc(OCC(=O)c3ccc(S(=O)(=O)N4CCCC4)cc3)c2c1C	4.61µM*	-0.4%[38.3 µM]	?	5.8%	-10.5%	4.0%
CCc1cccc(NC(=O)Cn2c(=O)n(CC3CCC(C(=O)NCCc4ccccc4)CC3)c(=O)c3ccccc32)c1 (centres undefined)	i	1.2%	14.6µM*	/	-21.0%	/
CCCCC(O)(c1ccc(OC)cc1)C(CN1CCOCC1)c1ccccc1 (centres undefined)	?	15.3%	i	7.7%	?	25.0%
Cc1sc2ncnc(N3CCN(S(=O)(=O)c4ccccc4)CC3)c2c1C	7.31µM*	1.7%	i	11.7%	/	-7.4%
COc1cccc(C(=O)NC(=S)Nc2ccccc2N2CCCCC2)c1	i	8.9%	i	-2.3%	39.8µM*	0.4%
O=c1[nH]c2cc([N+](=O)[O-])c([N+](=O)[O-])cc2[nH]c1=O	i	1.6%	i	0.0%	?	6.51µM*
CC1CN(CCOc2ccc(Cl)c(Cl)c2)CC(C)O1 (centres undefined)	i	6.1%	i	15.5%	0.447µM*	0.9%
Cc1ccc(S(=O)(=O)Nc2ncnc3sc(C)c(C)c23)cc1	3.66µM*	1.5%	?	?	21.7%	-3.9%
CCOC(=O)Nc1ccc2c3c(cccc13)-c1ccccc1-2	?	3.5%	?	?	-15.8%	6.51µM*
c1cnc2[nH]cc(-c3nc4ccncc4[nH]3)c2c1	/	/	/	/	40.9%[176 µM]	/
CCCCn1c(=O)c2c(nc(Br)n2Cc2ccccc2)n(C)c1=O	/	/	/	/	6.4%	/
COCCNC(=O)NC(=O)CN(CC(C)C)C1CC1	/	/	/	/	-18.6%	/
CCn1c(CNC(=O)c2ccc(OC)c(OC)c2)nnc1SCC(=O)c1ccc(OC)cc1	?	-2.1%	i	1.0%	?	-9.5%
Cc1ccc(NC(=O)CSc2nc3ccccc3nc2N2CCOCC2)cc1	18.4µM*!	-0.1%	i	10.9%	24.6%	?
SMILES	KB-V1 cytotox	PINK1 expr mod	KB-3-1 tox	MCF10A rerep	12-LOX inh	SW480 rerep
O=[N+]([O-])c1cc2c(c([N+](=O)[O-])c1)Nc1ccccc1O2	13µM*	14.1µM*	23.1µM*	/	-24.6%	/
Cc1ccc(NC(=O)C2(C)CCN2C(=O)Cc2ccc(-c3ccccc3)cc2)cc1 (centres undefined)	?	4.6%	?	/	-24.7%	/
CC(=O)Nc1ccc(S(=O)(=O)[C@H]2CS(=O)(=O)C[C@@H]2N2CCCC2)cc1	/	/	/	/	-1.9%	/
COc1ccc(-c2nn3c(-c4ccccc4)nnc3s2)cc1	?	6.2%	?	?	-15.4%	-6.0%
CCc1cccc(C)c1NC(=O)CSc1nnc(CCCOc2ccc(Cl)cc2Cl)n1C	4.61µM*	0.9%	18.4µM*	25.3%	19.0%	-15.3%
CCCCNC(=O)CC(c1cccc([N+](=O)[O-])c1)c1c[nH]c2ccccc12 (centres undefined)	/	/	/	/	-6.4%	/
Clc1ccc(CNC2CCN(Cc3ccccc3)CC2)cc1	i	3.9%	i	1.3%	8.91µM*	-2.5%
CCC(=O)Nc1ccc(NC(=O)c2ccco2)c(OC)c1	i	-0.1%	i	10.3%[9.22 µM]	147.2%[57.4 µM]	-4.0%
N#Cc1cccc(OCCCN2CCC(C(O)(c3ccccc3)c3ccccc3)CC2)c1	23.1µM*	2.0%	?	/	?	/
Cc1ccc(S(=O)(=O)N2CCN(C(=O)[C@H](Cc3ccccc3)NC(=O)c3ccco3)CC2)cc1C	11.6µM*	0.7%	i	1.5%	22.5%	0.4%
S=C(NCc1ccccc1)NNc1nc2ccccc2[nH]1	i	-1.4%	i	?	31.6µM*	21.5%
N/C(=N\S(=O)(=O)c1cc(C(F)(F)F)cc(C(F)(F)F)c1)c1ccc(Cl)cc1	?	?	i	13µM*	-23.7%	10.3µM*
Cn1c(=O)c2c(nc(NCCc3ccccc3)n2Cc2ccc(Br)cc2)n(C)c1=O	/	/	/	/	-0.4%	/
CCOC(=O)c1cccc(NS(=O)(=O)c2cc(-c3nn(CC)c(=O)c4c3CCCC4)ccc2C)c1	/	/	/	/	21.3%	/
COC(=O)c1cccc(NS(=O)(=O)c2cccs2)c1C	i	-2.8%	i	-3.3%	0.0%	0.1%
